# CYP2C9 inh = blockers of cytochrome P450 2C9 activity – biochemical, luminescence, ADME assay, primary screen; P11712; 96,000 tested, 20% active; CYP2C9 Supersomes, luciferin-H conversion; inhibition, % at 5 µM;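 active = blocking of liver enzyme CYP2C9 beyond about 50% at 5 µM, limit read from the data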
# Target sequence (P11712 whole entry, looked up): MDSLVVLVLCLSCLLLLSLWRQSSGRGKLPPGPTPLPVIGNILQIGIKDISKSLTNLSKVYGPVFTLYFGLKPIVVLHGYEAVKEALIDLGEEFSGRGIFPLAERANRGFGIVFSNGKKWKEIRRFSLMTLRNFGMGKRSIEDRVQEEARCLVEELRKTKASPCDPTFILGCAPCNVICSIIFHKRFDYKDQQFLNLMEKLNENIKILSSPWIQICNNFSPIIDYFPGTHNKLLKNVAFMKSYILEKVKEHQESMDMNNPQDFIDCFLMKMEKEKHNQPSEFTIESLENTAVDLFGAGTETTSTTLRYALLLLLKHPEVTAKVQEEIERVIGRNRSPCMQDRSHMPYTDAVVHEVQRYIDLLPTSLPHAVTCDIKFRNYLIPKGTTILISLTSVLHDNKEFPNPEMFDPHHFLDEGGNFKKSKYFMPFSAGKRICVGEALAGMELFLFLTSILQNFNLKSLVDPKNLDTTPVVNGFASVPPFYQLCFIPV
# CYP2C9 act = human CYP2C9 activators, primary screen, biochemical, luminescence. Cytochrome P450 2C9 (Homo sapiens), P11712. recombinant CYP2C9, luciferin-H conversion; stronger effect = higher value; factor 1 = untreated enzyme, 0 = blocked. activation factor at 5 µM. 96,000 tested, 1.4% active. AID 1024, 2008;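 active = activation factor of 2 or more for CYP2C9 at a 5 µM dose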
# CYP2C19 inhib = blockers of cytochrome P450 2C19 activity – biochemical, luminescence, ADME assay, primary screen; inhibition, % at 5 µM; AID 778, 2007; CYP2C19 Supersomes, luciferin-H EGE luminescence, 30 min; P33261; 96,000 tested, 21% active;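 active = CYP2C19 inhibition above a set limit at 5 µM in the primary screen, cut at about 50% in these data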
# CYP2C19 activ = human CYP2C19 activators, primary screen, biochemical, luminescence; AID 1025, 2008; recombinant CYP2C19, luciferin-H EGE luminescence; stronger effect = higher value; 0 = fully inhibited enzyme, 1 = untreated enzyme; activation factor at 5 µM; 96,000 tested, under 10 active;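 active = activation factor of at least 2 at 5 µM in the primary screen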
# Cav32 inh = Cav3.2 calcium influx blockers – cell-based, Fluo-4 calcium fluorescence, FDSS, MLSMR library, primary screen. AID 449739, 2010. Cav3.2-expressing cells; stronger effect = lower value. 100,000 tested, 4% active. B-score at 10 µM;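 active = single-dose well whose peak fluorescence ratio is a statistical outlier from its plate by either plate-standardised score or position-corrected B-score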
# A number is an active result; . = inactive; / = no result shown. This is a sample that favours compounds with a hit; in the whole collection about 27% have one here.
SMILES,CYP2C9 inh,CYP2C9 act,CYP2C19 inhib,CYP2C19 activ,Cav32 inh
COc1ccc([N+](=O)[O-])cc1NC(=O)CSc1ccccc1,.,.,93,.,.
O=C(CSc1ccc2nnc(-c3ccncc3)n2n1)Nc1ccc2c(c1)OCCO2,56.5,.,.,.,.
COC(=O)CCSCC(=O)Nc1cc(C)on1,.,.,.,.,.
O=C(NCc1ccco1)c1nnc(Cc2ccc(Cl)cc2)o1,.,.,.,.,.
O=C(O)C1Cc2ccccc2CN1S(=O)(=O)c1ccc2ccccc2c1 (centres undefined),.,.,.,.,.
N#C/C(=C/c1ccc(N2CCCC2)c([N+](=O)[O-])c1)c1nc2ccccc2[nH]1,58,.,73,.,.
C=CCNC(=S)Nc1ccccc1,.,.,.,.,.
O=c1c(C(c2ccccc2)c2c(O)sc3ccccc3c2=O)c(O)sc2ccccc12,94.9,.,.,.,/
COc1ccc(NC(=O)N2CCC(c3nc(-c4cccs4)no3)CC2)cc1,54.7,.,68.8,.,/
COc1ccc(F)cc1S(=O)(=O)NC1CCCCCC1,.,.,.,.,.
CC(=NCCCn1ccnc1)c1c(O)n(Cc2ccccc2)c(=O)[nH]c1=O,78.4,.,.,.,.
CCCn1c(SCC(=O)NCc2ccccc2)nnc1-c1ccncc1,.,.,.,.,.
O=C(c1ccco1)N1CCN(C2CCCC2)CC1,.,.,.,.,/
O=C(NCc1cccnc1)C(=O)NCC1OCCN1S(=O)(=O)c1ccc(Cl)cc1 (centres undefined),/,/,/,/,.
COc1ccc(C)cc1NC(=O)CSc1nnc(COc2ccccc2)n1Cc1ccco1,.,.,87,.,/
CC(=O)Nc1ccc(NC(=O)C2CCN(c3c(Cc4ccccc4)c(C)nc4ncnn34)CC2)cc1,/,/,/,/,.
COc1cccc(-c2nnn(CC(=O)Nc3ccc(C)cc3C)n2)c1OC,.,.,.,.,.
Cc1cccc(NC(=O)CSc2nnc(-c3ccc(S(=O)(=O)N4CCOCC4)cc3)n2C)c1,52,.,99,.,.
O=C(COC(=O)CSCC(=O)N1CCCCC1)NCc1ccc(F)cc1,.,.,51,.,.
CC(C)[C@H](NC(=O)c1ccccc1)C(=O)OCC(=O)N1CCc2ccccc2C1,.,.,.,.,.
COC(=O)c1[nH]c2cc(OC)ccc2c1N,.,.,.,.,.
COc1ccc(CCNC(=O)Cn2nnc(-c3cccc(OC)c3OC)n2)cc1OC,.,.,.,.,.
CCCCNC(=S)NNC(=O)c1cccnc1,/,/,/,/,.
COc1ccc(CN(C(=O)c2ccco2)c2ccccc2)cc1,/,/,/,/,.
CC(=O)CCc1c(C)c2cc(C)ccc2[nH]c1=O,.,.,.,.,.
SMILES,CYP2C9 inh,CYP2C9 act,CYP2C19 inhib,CYP2C19 activ,Cav32 inh
CCN1CCN(C(=O)c2cc3c(=O)n4ccccc4nc3n2Cc2ccccc2)CC1,.,.,.,.,/
N#Cc1c(NCCN)nc(NCc2ccccc2)c2c1CCN(Cc1ccccc1)C2,95,.,88,.,.
O=c1c2c3c(sc2n2cnnc2n1Cc1ccccc1)CN(Cc1ccccc1)CC3,74,.,66,.,.
CCCCN(CCCC)CC(O)CN1C(=O)NC(C)(C)C1=O (centres undefined),.,.,.,.,.
COc1cccc(C(=O)N2CCCC(c3nc(-c4cccs4)no3)C2)c1 (centres undefined),67.6,.,86.3,.,.
CCC1CCCCN1CC(=O)Nc1cc(C)nn1-c1nc(C)cc(C)n1 (centres undefined),93,.,52,.,.
COc1ccc2c(CC(=O)N(C)CC3COc4ccccc4O3)coc2c1 (centres undefined),88.4,.,98.9,.,.
CCN1C(=O)C(O)(C2COC(C)(C)CC2=O)c2cc(Br)ccc21 (centres undefined),.,.,.,.,.
Cn1c(Cn2nnc3ccccc32)nnc1SCC(=O)N1CCc2ccccc21,.,.,.,.,.
CCc1nc(SCC(=O)Nc2cc(C)on2)c2c(C)c(C)sc2n1,.,.,.,.,.
